# Values joined by “and” are separate entries in the source; they are usually repeats but may differ in a detail not shown here. Equal values may be shown once. Values without a mark were called inactive. Inconclusive results are not listed. A call without a number means that no potency is given here. Active and inactive are the calls of the source. Unless noted, the call rests on the fitted dose curve; in most records, active means well fitted curve in the direction sought with a large enough effect; inconclusive means small, poorly fitted or top-dose-only effect, or another doubt; inactive means no such curve, though single readings can be large; an effect the other way counts as inactive or inconclusive.
# Legend:
# [1] = Cell Viability - Hek293 (AID 427;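 active means compounds whose dose-response curve shows a full or clear partial loss of cell viability, called from curve shape rather than a numeric limit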;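 further: potency means the concentration at half of the fitted maximal effect; cells exposed to compound for 40 hours at 37 °C before reading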); details: qHTS
# How it was run: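 AC50 values derive from Hill-modelled concentration-response of ATP-based luminescence, normalized between DMSO-only and 100 uM tamoxifen controls. Cells were exposed in complete culture medium for 40 hr at 37 °C before detection.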
# [2] = Cell Viability - HepG2 (AID 433; calls by dose curve;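 further: potency means the concentration at half of the fitted maximal effect; potency for ATP loss meaning cytotoxicity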); details: qHTS
# How it was run: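 Read-out is luciferase-based quantitation of cellular ATP as a measure of viable HepG2 cells after 40 h treatment at 37 °C. Signal decrease is scaled between DMSO-only and 100 uM tamoxifen controls, with AC50 fitted by the Hill equation.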
# [3] = Cell Viability - MRC5 (AID 434; calls by dose curve;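 further: potency means the concentration at half of the fitted maximal effect; cells exposed to compound for 40 hours at 37 °C; potency reflects cytotoxicity seen as loss of intracellular ATP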); details: MRC5 lung fibroblast viability, qHTS
# How it was run: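 AC50 values come from Hill-equation fits of intracellular ATP loss, measured by CellTiter-Glo luminescence. Normal lung fibroblasts (MRC5) had 40 hr compound treatment at 37 C, normalized between DMSO and 100 uM tamoxifen.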
# [4] = Cell Viability - SK-N-SH (AID 435; calls by dose curve;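 further: potency means the concentration at half of the fitted maximal effect; compound exposure lasted 40 h at 37 °C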); details: SK-N-SH neuroblastoma cell viability qHTS
# How it was run: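 Luminescent ATP signal served as the viability read-out after 40 hours of compound treatment of human neuroblastoma SK-N-SH cells. Concentration-response data, scaled between DMSO and 100 uM tamoxifen, gave AC50 values by standard Hill modeling.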
# [5] = Cell Viability - HUV-EC-C (AID 542); details: HUV-EC-C endothelial cell viability, qHTS; series mostly up to 92.2 µM; further: nearly all actives have a fitted effect of over 35% in size
# How it was run: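 CellTiter-Glo luminescence measured ATP loss in HUV-EC-C cells (1000/well) after 40 hr compound exposure at 37 °C, in complete culture medium. Concentration-response data were Hill-fitted to give AC50.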
# [6] = Cell Viability - Mesenchymal (AID 546); details: mesenchymal cells viability, qHTS; series mostly up to 91.7 µM;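 further: cells exposed to compound for 40 hours before reading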
# How it was run: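 CellTiter-Glo luminescence (intracellular ATP, 20 min room temperature) after 40 hr compound exposure at 37 °C of 1000 glomerulus-derived human kidney mesenchymal cells/well; AC50 values obtained by fitting qHTS concentration-response data to the Hill equation.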
# [7] = Cellular Toxicity (caspase-3) HepG2 (AID 654); details: HepG2 caspase-3 activation, luminescence, 0% = DMSO only, 100% = tamoxifen; series mostly up to 92.2 µM;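 further: cells exposed to compound for 16 hours before reading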
# How it was run: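 Caspase 3/7 activation is measured as a luminescence increase (aminoluciferin substrate) after 16 h compound exposure of human hepatocarcinoma HepG2 cells. AC50 values are Hill fits, scaled between DMSO baseline and 100 uM tamoxifen stimulation.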
# [8] = Cellular Toxicity (caspase-3) HUV-EC-C (AID 656); details: HUV-EC-C cells, caspase-3 activation (apoptosis), vehicle = 0, 100 µM tamoxifen = 100%; series mostly up to 92.2 µM
# How it was run: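 qHTS; HUV-EC-C, 1000 cells/well; 5 hr settle, 16 hr cmpd, 37°C; Caspase-Glo 3/7, 20 min RT; luminescence. Norm: DMSO = 0%, tamoxifen 100 uM = 100%. Hill-fit AC50.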
# [9] = Cellular Toxicity (caspase-3) SHSY5Y (AID 657); details: SH-SY5Y caspase-3 activation, DMSO zero, 10 µM staurosporine = 100%; series mostly up to 91.7 µM;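 further: cells exposed to compound for 16 hours at 37 °C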
# How it was run: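 qHTS, SH-SY5Y, 1500 cells/well, 5 h pre-incubation 37 °C; compound 16 h 37 °C; Caspase-Glo 3/7 1 h RT; luminescence. Norm.: DMSO = 0, 10 uM staurosporine = 100%. Hill fit → AC50.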
# [10] = Cellular Toxicity (caspase-3) BJ (AID 658); details: BJ fibroblasts, luminescence, normalized: DMSO 0%, staurosporine 100%; series mostly up to 91.7 µM;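 further: cells exposed to compound for 16 hours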
# How it was run: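 Caspase-Glo 3/7 luminescence, read 1 hr after reagent at room temperature, in normal BJ fibroblasts exposed 16 hours at 37 °C. AC50 values from Hill-equation concentration-response, scaled between DMSO basal and 10 uM staurosporine as 100%.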
# [11] = Cellular Toxicity (caspase-3) MRC-5 (AID 659); details: MRC-5 cells, luminescence, normalized: DMSO 0%, 10 µM staurosporine 100%; series mostly up to 91.7 µM
# How it was run: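 Luminescent Caspase-Glo 3/7 read-out (1 h, room temperature) after a 16 h, 37 °C compound exposure of MRC-5 lung fibroblasts at 1500 cells/well. Concentration-response AC50 from Hill equation; 0% DMSO, 100% 10 uM staurosporine.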
# [12] = Cellular Toxicity (caspase-3) SK-N-SH (AID 661); details: SK-N-SH caspase-3 activation, qHTS, DMSO as zero, staurosporine as full; series mostly up to 91.7 µM;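 further: cells exposed to compound for 16 hours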
# How it was run: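 Caspase 3/7 activation was read by luminogenic substrate cleavage after 16 hour treatment of SK-N-SH cells. Signal was scaled between DMSO and 10 uM staurosporine, and concentration-response data were fitted with the Hill equation for AC50.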
# [13] = Cellular Toxicity (caspase-3) H-4-II-E (AID 663); details: H-4-II-E rat hepatoma, scaled: DMSO 0%, 100 µM tamoxifen 100%; series mostly up to 92.2 µM;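 further: cells exposed to compound for 16 hr before readout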
# How it was run: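 Caspase 3/7 activation measured by luminescent aminoluciferin substrate cleavage after 16 hr compound treatment of H-4-II-E cells in complete medium. Increase normalized between DMSO (basal) and 100 uM tamoxifen (100%); Hill-equation AC50 from concentration-response.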
# [14] = Cellular Toxicity (caspase-3) Hek293 (AID 664); details: HEK293 caspase-3 activation, DMSO = 0%, 100 µM tamoxifen = 100%; series mostly up to 92.2 µM;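 further: cells exposed to compound for 16 h at 37 °C before readout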
# How it was run: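 Concentration-response qHTS: caspase 3/7 activation measured by luminescent aminoluciferin substrate cleavage after 16 h compound exposure of Hek 293 cells. AC50 from Hill equation, with DMSO as basal and 100 uM tamoxifen as 100%.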
# [15] = Cellular Toxicity (caspase-3) N2a (AID 665); details: N2a cells, luminescence, normalized: DMSO 0%, 10 µM staurosporine 100%; series mostly up to 92.2 µM;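 further: compound exposure lasted 16 h at 37 °C before readout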
# How it was run: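 Caspase-3/7 activation measured as luminescence from Caspase-Glo reagent (1 h, room temperature) after 16 h compound exposure of mouse N2a cells. AC50 values from Hill-equation concentration-response, scaled between DMSO and 10 uM staurosporine.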
# [16] = Cellular Toxicity (caspase-3) NIH 3T3 (AID 666); details: NIH 3T3 caspase-3 activation, apoptosis/toxicity, 0% DMSO, 100% is 100 µM tamoxifen; series mostly up to 92.2 µM
# How it was run: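 Caspase-Glo 3/7 luminescence reported caspase activation in 1000 NIH 3T3 cells/well after 16 h compound exposure at 37 C. DMSO set basal and 100 uM tamoxifen set 100% stimulation; concentration-response modeled with the Hill equation for AC50.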
# [17] = Cellular Toxicity (caspase-3) Renal Proximal Tubule (AID 667); details: renal proximal tubule cells; series mostly up to 91.7 µM;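 further: cells exposed to compound for 16 hours at 37 °C before detection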
# How it was run: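 AC50 derived by standard Hill fit of concentration-response data, normalized between DMSO basal and 10 uM staurosporine as 100% stimulation. Cells: primary rat kidney proximal tubule, 16 h treatment at 37 °C.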
# [18] = qHTS assay for small molecule disruptors of the mitochondrial membrane potential - 5 hr assay (AID 651755; calls by dose curve; further: nearly all actives have a fitted effect of over 40% in size; further: potency means the concentration at half of the fitted maximal effect); details: JC-1-type ratio dye; series mostly up to 92.2 µM
# How it was run: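 Membrane-potential dye readout: red aggregate (540 ex/590 em) versus green monomer (490 ex/535 em) fluorescence after 30 min dye loading, following 5 hr compound exposure at 37C of overnight-plated HepG2 cells.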
# [19] = biological target: Peroxisome proliferator-activated receptor alpha (Homo sapiens) (UniProt Q07869); assay: qHTS assay for small molecule agonists of the peroxisome proliferator-activated receptor alpha (PPARalpha) signaling pathway (AID 651778); details: PathHunter PPARalpha complementation, chemiluminescence, 6 h; hits give high values
# Chain of Peroxisome proliferator-activated receptor alpha (Homo sapiens) (Q07869 whole entry, looked up): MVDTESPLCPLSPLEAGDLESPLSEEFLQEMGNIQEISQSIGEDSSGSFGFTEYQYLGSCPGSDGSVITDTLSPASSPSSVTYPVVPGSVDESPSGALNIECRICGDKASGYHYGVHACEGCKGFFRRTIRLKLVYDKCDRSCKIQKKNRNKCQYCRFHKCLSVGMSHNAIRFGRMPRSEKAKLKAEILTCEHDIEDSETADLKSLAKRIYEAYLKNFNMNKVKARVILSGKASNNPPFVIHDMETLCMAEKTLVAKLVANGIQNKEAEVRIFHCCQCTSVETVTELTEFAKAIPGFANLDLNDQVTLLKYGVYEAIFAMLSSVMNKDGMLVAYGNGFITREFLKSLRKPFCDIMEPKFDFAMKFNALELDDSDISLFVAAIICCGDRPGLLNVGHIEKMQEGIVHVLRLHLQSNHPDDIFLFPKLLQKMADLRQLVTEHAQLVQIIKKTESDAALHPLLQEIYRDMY
# How it was run: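 Chemiluminescence from complemented enzyme reported PPARalpha activation in cells after 6 hr of compound treatment at 37 C. The detection reagent was incubated for 60 min at room temperature, and compounds were scored as agonists.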
# [20] = biological target: Nuclear receptor ROR-gamma (Homo sapiens) (UniProt P51449); assay: qHTS assay for small molecule antagonists of the retinoid-related orphan receptor gamma (ROR-gamma) signaling pathway (AID 651802); details: ROR-gamma antagonist cell reporter assay; series mostly up to 92.2 µM; further: nearly all actives have a fitted effect of over 60% in size; further: potency means the concentration at half of the fitted maximal effect
# Chain of Nuclear receptor ROR-gamma (Homo sapiens) (P51449 whole entry, looked up): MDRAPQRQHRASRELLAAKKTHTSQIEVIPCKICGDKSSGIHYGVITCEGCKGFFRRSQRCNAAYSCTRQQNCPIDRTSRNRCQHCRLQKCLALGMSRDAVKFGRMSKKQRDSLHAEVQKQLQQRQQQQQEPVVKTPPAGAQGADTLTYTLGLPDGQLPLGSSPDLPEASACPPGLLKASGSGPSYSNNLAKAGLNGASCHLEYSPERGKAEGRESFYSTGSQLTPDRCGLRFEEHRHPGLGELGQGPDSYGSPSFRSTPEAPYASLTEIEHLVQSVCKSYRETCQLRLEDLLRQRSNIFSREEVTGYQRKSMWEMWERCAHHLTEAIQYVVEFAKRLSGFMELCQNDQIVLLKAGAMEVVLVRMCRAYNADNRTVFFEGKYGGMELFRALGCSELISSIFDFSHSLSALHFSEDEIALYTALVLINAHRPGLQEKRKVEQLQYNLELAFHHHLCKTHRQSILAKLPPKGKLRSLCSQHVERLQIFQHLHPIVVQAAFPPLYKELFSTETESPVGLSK
# How it was run: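 Luminescence (One-Glo, 30 min RT) measured 16 h after compound addition and doxycycline induction at 37C. Reporter: RORE-luciferase under TET-inducible ROR-gamma in CHO cells.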
SMILES,Potency [1],Potency [2],Potency [3],Potency [4],outcome [5],outcome [6],outcome [7],outcome [8],outcome [9],outcome [10],outcome [11],outcome [12],outcome [13],outcome [14],outcome [15],outcome [16],outcome [17],Potency [18],max response [19],Potency [20]
CC(C)COC(=O)c1ccccc1C(=O)OCC(C)C,> 92 µM,> 92 µM,> 92 µM,> 92 µM,inactive,inactive,inactive,inactive,inactive,inactive,inactive,inactive,inactive,inactive,inactive,inactive,inactive,inactive,-0.716%,inactive
Oc1ccccc1O,,,,,,,,,,,,,,,,,,,,5.96 µM (active)
Oc1ccccc1Cl,> 92 µM,> 92 µM,> 92 µM,> 92 µM,inactive,inactive,inactive,inactive,inactive,inactive,inactive,inactive,inactive,inactive,inactive,inactive,inactive,inactive,-3.34%,
COC1=CC(=O)OC(CCc2ccc3c(c2)OCO3)C1 (stereo not given),> 92 µM,> 92 µM,> 92 µM,> 92 µM,inactive,inactive,inactive,inactive,inactive,inactive,inactive,inactive,inactive,inactive,inactive,inactive,inactive,inactive,-0.116%,inactive
CCOC(=O)c1ccccc1N,> 92 µM,> 92 µM,> 92 µM,> 92 µM,inactive,inactive,inactive,inactive,inactive,inactive,inactive,inactive,inactive,inactive,inactive,inactive,inactive,inactive,-7.33%,inactive
c1ccc(Nc2ccc3ccccc3c2)cc1,> 92 µM,> 92 µM,> 92 µM,> 92 µM,inactive,inactive,inactive,inactive,inactive,inactive,inactive,inactive,inactive,inactive,inactive,inactive,inactive,42.2 µM (active),18.5% and 8.75%,inactive
CC(=O)/C=C/c1ccccc1,> 92 µM,> 92 µM,> 92 µM,> 92 µM,inactive,inactive,inactive,inactive,inactive,inactive,inactive,inactive,inactive,inactive,inactive,inactive,inactive,inactive,-5.69%,inactive
c1ccc2c(c1)-c1cccc3cccc-2c13,> 92 µM,> 92 µM,> 92 µM,> 92 µM,inactive,inactive,inactive,inactive,inactive,inactive,inactive,inactive,inactive,inactive,inactive,inactive,inactive,inactive,-3.35% and -1.28%,inactive

# Source: PubChem BioAssay (NCATS)
